Results: PubChem BioAssay (Tox21)
Records with an inconclusive call do not appear. Activity calls are given as the source filed them. Calls follow the shape of the dose curve; as a rule, active = well fitted cell-killing curve with a large enough effect in the repeat runs; inconclusive = weak or mixed curves; inactive = flat fitted curve, though single readings scatter.

Test: qHTS RealTime-Glo MT Cell Viability Assay in HepG2 cells - 8 hour (AID 1224873); also: nearly all actives have a fitted effect of over 55% in size
Conditions: RealTime-Glo luminescence; series mostly up to 76.8 µM; viability change, negative = cytotoxic: at the top concentration
Excerpt: National Center for Advancing Translational Sciences [NCATS]
NIH Chemical Genomics Center [NCGC]
U.S. Environmental Protection Agency [EPA]
National Institutes of Environmental Health Sciences [NIEHS]
National Toxicology Program [NTP]
U.S. Food and Drug Administration [FDA]
Measure of cell viability is critical in the cell-base assay. Analysis of cell viability is necessary for the characterization of cell responses to cytotoxic drugs and environmental stress. A RealTime-Glo MT Cell Viability Assay to monitor cell viability in real time of continues cell culture during 40 hours of compound treatment was used to screen Tox21 10K library compounds in HepG2 cells. The RealTime-Glo MT Cell Viability Assay is a nonlytic, homogeneous, bioluminescent method to measure cell viability in real time using a simple, plate-based method. The assay involves adding NanoLuc luciferase and a cell-permeant prosubstrate to cells in culture. Viable cells reduce the proprietary prosubstrate to generate a substrate for NanoLuc luciferase. This substrate diffuses from cells into the surrounding culture medium, where it is rapidly used by the NanoLuc Enzyme to produce a luminescent signal. The signal correlates with the number of viable cells, making the assay well suited for cytotoxicity studies.
Tox21 Assay Protocol Summary:
The mixture of HepG2 cell suspension and reagents were dispensed at 600cells/6 ul/well in 1536-well tissue culture treated black solid bottom plates using a Multidrop dispenser. After the assay plates were incubated at a 37 C/5% CO2 incubator for 5 hours, 23 nL of compounds dissolved in DMSO, positive and negative controls was transferred to the assay plate by a pintool work station. The plates were incubated at 37 C for 40 hours. The luminescence intensity were measured at 0h, 8h, 16h, 24h, 32h and 40h time points using ViewLux plate reader during compound treatment.
% is scaled to controls: 0 for no effect and ±100 for the full control effect.

SMILES | viability change, negative = cytotoxic
CC1(C)OC(=O)Nc2ccc(Br)cc21 | 5.28% [at 35.3 µM] (inactive)
FC(F)(F)C(F)(F)C(F)(F)C(F)(F)C(F)(F)C(F)(F)C(F)(F)C(F)(F)C(F)(F)C(F)(F)F | 3.63% [at 6.97 µM] (inactive)
CC(C)(C)OC(=O)N1C[C@@H](F)C[C@H]1C(=O)O | 0.502% (inactive)
CCOC(=O)[C@H](CCc1ccccc1)N[C@@H](C)C(=O)N1CCC[C@H]1C(=O)O | 2.17% [at 35.3 µM] (inactive)
COC[C@H](c1ccc(C(F)(F)F)cc1)N1CCN(C2(C)CCN(C(=O)c3c(C)ncnc3C)CC2)C[C@H]1C | -6.17% [at 35.3 µM] (inactive)
NS(=O)(=O)c1cc2c(cc1Cl)NC(CSCc1ccccc1)=NS2(=O)=O | 4.14% [at 35.3 µM] (inactive)
c1ccc(SCCSc2ccccc2)cc1 | 1.91% (inactive)
C=C(C)[C@@H]1CCC2=CC(=O)C[C@@H](C)[C@]2(C)C1 | -1.52% (inactive)
C[N+](C)(C)CC[N+]1(C)Cc2c(Cl)c(Cl)c(Cl)c(Cl)c2C1 | 4.25% [at 35.3 µM] (inactive)
CCCCCCCCCCCl | -0.319% (inactive)
CC(C)CCCC(C)CCCC(C)CCCCC(C)CCCC(C)CCCC(C)C (stereo not given) | 1.29% [at 35.3 µM] (inactive)
Nc1nc(F)nc2c1ncn2[C@@H]1O[C@H](CO)[C@@H](O)[C@@H]1O | 7.71% [at 35.3 µM] (inactive)
CCC(C(=O)NC(N)=O)c1ccccc1 (stereo not given) | -1.72% (inactive)
CCCCCCCCCCC1CO1 (stereo not given) | 2.61% (inactive)
CC/C=C\C#N | 1.58% (inactive)
CCCCNc1ccccc1 | -0.192% (inactive)
CCCCCCCCCCCCI | -4.54% (inactive)
CCN(CC)S(=O)(=O)c1ccc(C(=O)O)cc1 | -3.15% [at 35.3 µM] (inactive)
CCCCCCCCN(C)CCCCCCCC | -9.81% (inactive)
O=C(O)Cc1cc(I)c(Oc2cc(I)c(O)c(I)c2)c(I)c1 | -0.375% [at 35.3 µM] (inactive)

SMILES | viability change, negative = cytotoxic
Cc1ccccc1Br | 0.528% (inactive)
CC(C)[C@H](N)C(=O)OCCOCn1cnc2c(=O)[nH]c(N)nc21 | 7.71% [at 35.3 µM] (inactive)
Cc1cc(C)cc(OCC2CNC(=O)O2)c1 (stereo not given) | 7.99% [at 35.3 µM] (inactive)
CC(CCO)CCCC(C)(C)O (stereo not given) | 0.156% (inactive)
CC(=O)NC(Cc1ccccc1)C(=O)O (stereo not given) | 6.15% [at 35.3 µM] (inactive)
CC1(C)SC(C)(C)SC(C)(C)S1 | -2.43% (inactive)
NC(N)=NS(=O)(=O)c1ccc(N)cc1 | 0.88% [at 35.3 µM] (inactive)
COc1ccc(N=[N+]([O-])c2ccc(OC)cc2)cc1 | -8.21% (inactive)
CO[Si](OC)(OC)OC | 4.56% (inactive)
CCC(=O)c1cccc(Cl)c1 | -7.17% (inactive)
COc1cc(C)cc(O)c1 | 2.14% (inactive)
CC1=CCC2C(C1)C2(C)C (stereo not given) | 2.02% (inactive)
COC(=O)[C@H]1[C@H]2C[C@@H]3c4[nH]c5cc(OC)ccc5c4CCN3C[C@H]2C[C@@H](OC(=O)COc2ccc(OC)cc2)[C@@H]1OC | 0.435% [at 35.3 µM] (inactive)
CCc1cc(S(=O)(=O)O)c2cc(C(C)C)cccc1-2 | 1.55% [at 35.3 µM] (inactive)
CCCCCC[C@@H](CCC)C(=O)O | 5.07% [at 35.3 µM] (inactive)
CC(C)CCCC(C)NCCC(C)C (stereo not given) | -0.0945% [at 35.3 µM] (inactive)
CC(=O)OC(C)(C)C | -0.179% (inactive)
c1ccc(CCCc2ccccn2)cc1 | -8.58% (inactive)
CC(=O)c1ccc(C)cc1 | 0.0073% (inactive)
NCCNC(=O)c1ccc(Cl)cn1 | -0.806% [at 35.3 µM] (inactive)
